{"source": "PubChem BioAssay (NCATS)", "note": "Values without a mark were called inactive. Calls of active or inactive are those of the source. The call rests on the fitted dose curve; in most records, active means well fitted curve in the direction sought with a large enough effect; inconclusive means small, poorly fitted or top-dose-only effect, or another doubt; inactive means no such curve, though single readings can be large or run the other way."}
{"molecular_target": "alpha-glucosidase (Oryza sativa, rice) (UniProt Q653V4)", "assay": "Counterscreen for Glucocerebrosidase Inhibitors: qHTS Assay for Rice alpha-Glucosidase at pH 5.0 (AID 997);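 further: 0% = full activity with enzyme and -100% = basal without enzyme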", "details": "rice alpha-glucosidase enzyme activity; series mostly up to 76.9 µM; activity change, negative = inhibition: at the top concentration", "source_text": "NIH Chemical Genomics Center [NCGC]\nNIH Molecular Libraries Screening Centers Network [MLSCN]\nPI Name: Zheng, Wei [NIH]\nAlpha-glucosidase is responsible for hydrolysis of terminal, non-reducing 1,4-linked alpha-D-glucose residues with release of alpha-D-glucose. It is a lysosomal hydrolase that is required for the degradation of a small percentage (1-3%) of cellular glycogen in human. Deficiency of this enzyme results in glycogen-storage disease type II (GSDII), also referred to as Pompe disease, an autosomal recessive disorder. Structurally normal glycogen is accumulated in lysosomes and cytoplasm in affected patients, primarily in muscle tissues. Excessive glycogen storage within lysosomes may interrupt normal functioning of other organelles and leads to cellular injury. In turn, this leads to enlargement and dysfunction of the entire organ involved (eg, cardiomyopathy and muscle weakness).\nIt has reported that the improper folding and trafficking of alpha-glucosidase resulted from the genetic mutations may account for a significant number of Prope patients. […] We optimized this alpha-glucosidase assay in 1536-well plate format for identifying the novel small molecule inhibitors with the structures other than the sugar analogs in order to develop the new pharmacological chaperones.\nNCGC Assay Protocol Summary:\nThis is a fluorogenic enzyme assay with 4-methylumbelliferyl-alpha-D-pyranoside as the substrate and rice alpha-glucosidase as the enzyme preparation. Upon the hydrolysis of this fluorogenic substrate, the resulting product, 1. 4-methyllumbelliferone, can be excited at 365 nm and emits at 440 nm which can be detected by a standard fluorescence plate reader. Data were normalized to the controls for basal activity (without enzyme) and 100% activity (with enzyme). In the AC50 values were determined from concentration-response data modeled with the standard Hill equation.\nAssay buffer: 50 mM citric acid, 0.005% Tween-20, pH 5.0. (pH 5.0 is an optimal condition for this enzyme assay)\n1536-well assay protocol for the human alpha-glucosidase:\n(1) Add 2 ul/well of enzyme (4 nM final)\n(2) Add 23 nL compounds in DMSO solution. The final titration was 0.7 nM to 77 uM.\n(3) Add 1 ul of substrate (400 uM final)\n(4) Incubate at room temperature for 20 min.\n(5) Add 2 ul stop solution (1M NaOH and 1M Glycine mixture, pH 10)\n(6) Detect the assay plate in a ViewLux plate reader (PerkinElmer) with Ex=365 nm and Em=440nm.\nKeywords: Alpha-glucosidase, Prope Disease, pharmacological chaperone, chaperone therapy, high throughput screening, alpha-glucosidase inhibitor, MLSMR, MLSCN, NIH Roadmap, qHTS and NCGC", "units": {"activity change, negative = inhibition": "%"}}
{"smiles": "CN(C)CCO[C@](C)(c1ccccc1)c1ccccn1", "activity change, negative = inhibition": -1.47}
{"smiles": "CN(C)CC[C@H](c1ccc(Br)cc1)c1ccccn1", "outcome": "inactive"}
{"smiles": "CCN1CCC[C@@H]1CNC(=O)c1cc(S(N)(=O)=O)ccc1OC", "activity change, negative = inhibition": -2.82}
{"smiles": "C[C@@H](C(=O)O)c1cccc(C(=O)c2ccccc2)c1", "activity change, negative = inhibition": -2.24}
{"smiles": "C[C@@](N)(Cc1ccc(O)cc1)C(=O)O", "outcome": "inactive"}
{"smiles": "N[C@@H](CO)C(=O)NNCc1ccc(O)c(O)c1O", "activity change, negative = inhibition": -2.91}
{"smiles": "CCCCCN(CCCCC)C(=O)[C@H](CCC(=O)O)NC(=O)c1ccc(Cl)c(Cl)c1", "activity change, negative = inhibition": -4.57}
{"smiles": "C[C@@H](C[N+](C)(C)C)OC(N)=O", "activity change, negative = inhibition": -3.86}
{"smiles": "C[C@@H](CN(C)C)CN1c2ccccc2CCc2ccccc21", "activity change, negative = inhibition": -4.52}
{"smiles": "CC(C)(Oc1ccc([C@@H]2CC2(Cl)Cl)cc1)C(=O)O", "activity change, negative = inhibition": 1.44}
{"smiles": "c1ccc([C@@H]2CN3CCSC3=N2)cc1", "outcome": "inactive"}
{"smiles": "CCn1cc(C(=O)O)c(=O)c2cc(F)c(N3CCN[C@@H](C)C3)c(F)c21", "activity change, negative = inhibition": -2.25}
{"smiles": "CC1=C(C(=O)O)N2C(=O)[C@@H](NC(=O)[C@@H](N)c3ccccc3)[C@@H]2SC1", "activity change, negative = inhibition": -3.06}
{"smiles": "NC(=O)c1cc[n+](CC2=C(C(=O)O)N3C(=O)[C@@H](NC(=O)[C@H](c4ccccc4)S(=O)(=O)[O-])[C@@H]3SC2)cc1", "activity change, negative = inhibition": -2.25}
{"smiles": "Oc1cc2c(c(Cl)c1O)CCNC[C@H]2c1ccccc1", "activity change, negative = inhibition": 1.99}
{"smiles": "COc1cc(=O)n(C)c2c(OC[C@@H](O)C(C)(C)O)cccc12", "activity change, negative = inhibition": -0.48}
{"smiles": "CC(C)COC[C@H](CN(Cc1ccccc1)c1ccccc1)N1CCCC1", "activity change, negative = inhibition": -8.12}
{"smiles": "C[C@@H]1c2cccc(O)c2C(O)=C2C(=O)[C@@]3(O)C(O)=C(C(N)=O)C(=O)[C@@H](N(C)C)[C@@H]3[C@@H](O)[C@@H]21", "activity change, negative = inhibition": -9.52}
{"smiles": "CC(=O)O[C@@H](C)C[N+](C)(C)C", "activity change, negative = inhibition": -1.28}
{"smiles": "C[C@H](NCCc1ccc(O)cc1)[C@@H](O)c1ccc(O)cc1", "activity change, negative = inhibition": -2.35}
{"smiles": "COCCc1ccc(OC[C@H](O)CNC(C)C)cc1", "activity change, negative = inhibition": -1.78}
{"smiles": "OCCN1CCN(CC/C=C2\\c3ccccc3Sc3ccc(C(F)(F)F)cc32)CC1", "activity change, negative = inhibition": 0.101}
{"smiles": "CN1[C@@H](CC(=O)c2ccccc2)CCC[C@@H]1C[C@@H](O)c1ccccc1", "activity change, negative = inhibition": -1.78}
{"smiles": "C[C@@H](COc1ccccc1)N(CCCl)Cc1ccccc1", "activity change, negative = inhibition": -4.75}
{"smiles": "CN1CCc2cccc3c2[C@@H]1Cc1ccc(O)c(O)c1-3", "activity change, negative = inhibition": 5.2}
{"smiles": "Cc1ccccc1[C@@H](OCCN(C)C)c1ccccc1", "activity change, negative = inhibition": -4.94}
{"smiles": "CO[C@]1(NC(=O)CSCC#N)C(=O)N2C(C(=O)O)=C(CSc3nnnn3C)CS[C@H]21", "activity change, negative = inhibition": -3.53}
{"smiles": "CN1Cc2c(N)cccc2[C@H](c2ccccc2)C1", "activity change, negative = inhibition": -2.44}
{"smiles": "O=C(c1ccccc1)c1ccc2n1CC[C@H]2C(=O)O", "activity change, negative = inhibition": -7.18}
{"smiles": "CCN(CC)CCC[C@H](C)Nc1c2ccc(Cl)cc2nc2ccc(OC)cc12", "activity change, negative = inhibition": -0.577}
{"smiles": "CN1[C@@H]2CC[C@H]1CC(OC(=O)[C@@H](O)c1ccccc1)C2", "note": "(stereo not given in full)", "activity change, negative = inhibition": 0.545}
{"smiles": "CC(=O)OCC1=C(C(=O)O)N2C(=O)[C@@H](NC(=O)Cc3cccs3)[C@@H]2SC1", "activity change, negative = inhibition": 0.27}
{"smiles": "C[C@@H]1COc2c(N3CCN(C)CC3)c(F)cc3c(=O)c(C(=O)O)cn1c23", "activity change, negative = inhibition": -0.7}
{"smiles": "CC[C@]1(C)CC(=O)NC1=O", "activity change, negative = inhibition": -2.18}
{"smiles": "CC(=O)O[C@]1(C(C)=O)CC[C@@H]2[C@@H]3C=C(Cl)C4=CC(=O)[C@H]5C[C@@H]5[C@]4(C)[C@H]3CC[C@]21C", "activity change, negative = inhibition": -1.63}
{"smiles": "CCN(CC)CC#CCOC(=O)[C@@](O)(c1ccccc1)C1CCCCC1", "activity change, negative = inhibition": -6.04}
{"smiles": "CC[C@H](NC(C)C)[C@H](O)c1ccc(O)c(O)c1", "activity change, negative = inhibition": -5.9}
{"smiles": "CC(C)(C)NC[C@H](O)c1cc(O)cc(O)c1", "activity change, negative = inhibition": -6.13}
{"smiles": "Cc1cccc(C)c1OC[C@H](C)N", "activity change, negative = inhibition": -0.27}
{"smiles": "COc1ccc([C@H]2Sc3ccccc3N(CCN(C)C)C(=O)[C@H]2OC(C)=O)cc1", "activity change, negative = inhibition": 0.532}
